A number with no mark means an inactive call. No rule for the calls is given here.
Test system: Phorbol Ester
Experiment: receptor, enzyme and CYP inhibition profiling – biochemical, Ricerca HitProfilingScreen, CYP450, selectivity assay for S1P4 antagonist project, profiling panel (AID 489017)
Conditions: Ricerca receptor/enzyme binding panel plus CYP450, at 10 µM, stronger effect = higher value

## CCc1cccc(CC)c1NC(=O)c1ccc(-c2cc(Cl)ccc2Cl)o1
  inhibition: -12%
